From PubChem
TDP1 block – blocks human tyrosyl-DNA phosphodiesterase 1 | AID 485290 | Q9NUW8 | Potency, µM (titrated, usually from 130 µM), actives largely listed as inhibitors | hit rate 0.28% among 350,000 | recombinant TDP1, AlphaScreen DNA substrate cleavage; further: nearly all actives have a fitted effect of over 40% in size
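Recombinant E. coli-expressed Tdp1 (1 nM) preincubated with compound 15 min at RT, then 5'-biotin/3'-phosphotyrosine-FITC DNA substrate (15 nM) added for 5 min. AlphaScreen beads (10 ug/ml) added, 10 min RT; tyrosine-FITC cleavage read as signal loss.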
TDP1 cell noCPT – qHTS for Inhibitors of human tyrosyl-DNA phosphodiesterase 1 (TDP1): qHTS in cells in absence of CPT. Potency, µM (highest dose often 46.2 µM), actives largely listed as inhibitors. DT40 Tdp1-/- hTDP1 cells, no CPT, ATP luminescence, 48 h. hit rate 15% among 420,000. AID 686978, 2013; further: nearly all actives have a fitted effect of over 55% in size
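Chicken DT40 Tdp1-/- cells stably complemented with human TDP1 were seeded at 400 cells/well with DMSO in place of 20 nM camptothecin. After compound pinning, cells grew at least 48 hr at 37 °C; viability read by CellTiter-Glo luminescence.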
VP16 counter – Gal4-VP16 reporter inhibition counter-screen; Drosophila S2 Gal4-VP16 UAS-luciferase, luminescence, 20 h; hit rate 3.5% among 310,000; Potency, µM (top dose mostly 53.6 µM), actives largely listed as inhibitors;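 further: Gal4-VP16 expression switched on by copper sulfate through the metallothionein promoter; nearly all actives have a fitted effect of over 50% in size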
TDP1 cell CPT – growth inhibition of DT40 Tdp1-/-;hTDP1 cells with camptothecin (screen for TDP1 inhibitors). chicken DT40 Tdp1-/-;hTDP1 cells + 20 nM CPT, ATP luminescence, 48 h. Potency, µM (top dose mostly 46.2 µM), usual class: inhibitors. hit rate 12% among 420,000; further: nearly all actives have a fitted effect of over 55% in size
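Chicken DT40 Tdp1-/- cells complemented with human TDP1, 400 cells/well, exposed to compounds plus 20 nM camptothecin for at least 48 h at 37 C; viability read as ATP content by CellTiter-Glo luminescence.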
RORgamma inh – inhibitors of mouse ROR gamma transcriptional activity; P51450; Drosophila S2 Gal4-RORgamma UAS-luciferase reporter, 20 h; Potency, µM (titrated, usually from 53.6 µM), most hits filed as inhibitors; hit rate 5.4% among 310,000; further: nearly all actives have a fitted effect of over 60% in size
Target sequence (P51450 whole entry, looked up, the tested form may be a part): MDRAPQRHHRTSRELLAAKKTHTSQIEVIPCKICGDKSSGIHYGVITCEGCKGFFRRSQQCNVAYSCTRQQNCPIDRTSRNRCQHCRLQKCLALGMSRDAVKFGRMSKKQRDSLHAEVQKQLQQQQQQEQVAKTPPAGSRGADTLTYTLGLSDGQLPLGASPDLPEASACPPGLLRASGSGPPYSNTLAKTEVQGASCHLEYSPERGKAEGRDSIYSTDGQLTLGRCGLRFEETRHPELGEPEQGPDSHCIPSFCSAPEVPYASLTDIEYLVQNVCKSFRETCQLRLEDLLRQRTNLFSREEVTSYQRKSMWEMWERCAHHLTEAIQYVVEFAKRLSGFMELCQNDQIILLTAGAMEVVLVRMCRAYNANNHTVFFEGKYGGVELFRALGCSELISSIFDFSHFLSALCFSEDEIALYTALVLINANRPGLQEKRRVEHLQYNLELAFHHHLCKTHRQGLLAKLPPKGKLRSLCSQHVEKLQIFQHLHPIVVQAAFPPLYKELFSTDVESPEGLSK
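Stable Schneider cell line, Gal4 DNA-binding domain fused to ROR gamma, UAS-luciferase. Cmpd 1 hr RT → CuSO4 700 uM final → 20 hr RT → luciferase reagent 10 min → luminescence.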
Of the large screens only hits and unclear results are named; the others gave an inactive call; ! = not active in a repeat. This is a sample that favours compounds with a hit; in the whole collection about 19% have one here. The call rests on the fitted dose curve; in most records, active means well fitted curve in the direction sought with a large enough effect; inconclusive means small, poorly fitted or top-dose-only effect, or another doubt; inactive means no such curve, though single readings can be large; an effect the other way counts as inactive or inconclusive.

O=C(CCN1CCN(CCO)CC1)Nc1ccc(OCc2ccccc2)cc1	none
CCCOc1ccc(-c2nc(OC)c3ccccc3n2)cc1	none
CCC(=O)N1CCCC(C)(C(=O)Nc2ccc(OC)c(F)c2)C1 (stereo not given)	none (no result: TDP1 block, VP16 counter, RORgamma inh)
COc1ccc(C2CCCN2C(=S)Nc2cccc(Cl)c2)cc1OC (stereo not given)	TDP1 cell noCPT inconclusive, RORgamma inh inconclusive
CCOC(=O)N1CCN(S(=O)(=O)c2cc(Cl)c(OC)cc2Cl)CC1	TDP1 cell noCPT inconclusive
Cc1ccc2[nH]c3c(N4CCOCC4)ncnc3c2c1	TDP1 cell noCPT inconclusive, VP16 counter inconclusive, TDP1 cell CPT inconclusive
Cc1cc(F)ccc1S(=O)(=O)Nc1ccccc1C(=O)Nc1ncn[nH]1	none
CCSc1nnc(NC(=O)CSc2nccn2-c2cccc(C)c2)s1	VP16 counter inconclusive, RORgamma inh 11.2µM
COc1ccc2c(c1)O[C@@H](c1ccc3c(c1)OCO3)[C@H](OC(=O)NCc1ccc3c(c1)OCO3)C2=O	none (no result: TDP1 cell noCPT, TDP1 cell CPT)
Cc1ccccc1NC(=O)CCS(=O)(=O)c1ccc(Br)cc1	none (no result: TDP1 block)
Cc1[nH]n(-c2ccccc2)c(=O)c1/C=N/NC(=O)c1cccc([N+](=O)[O-])c1	TDP1 cell noCPT 0.651µM, VP16 counter 2.51µM, TDP1 cell CPT 0.259µM, RORgamma inh 1µM
Cc1nc2ccccc2n1Cc1ccc(Cl)cc1	TDP1 cell noCPT 7.3µM, VP16 counter 10µM, TDP1 cell CPT 10µM!, RORgamma inh inconclusive
COc1ccc(CNc2nc3ccccc3n2CCN2CCCCC2)cc1	TDP1 cell noCPT 20.6µM, TDP1 cell CPT 18.4µM, RORgamma inh 15.8µM
CC(C)(C)C(=O)N1CCN(c2ccc([N+](=O)[O-])c(NCc3cccnc3)c2)CC1	TDP1 cell noCPT 4.1µM, TDP1 cell CPT 4.1µM
Cc1ccccc1C(=O)Nc1sc2c(c1C(=O)N1CCC(C)CC1)CCC(C)C2 (stereo not given)	TDP1 cell noCPT 21µM, TDP1 cell CPT 15µM (no result: TDP1 block, VP16 counter, RORgamma inh)
O=C(NC1CCCCC1)C(c1ccccc1)n1c(=O)c(-c2ccco2)nc2ccccc21 (stereo not given)	TDP1 cell noCPT 21µM, TDP1 cell CPT 18µM (no result: TDP1 block, VP16 counter, RORgamma inh)
COCCCNC(=O)c1c(NC(=O)c2nc(S(C)(=O)=O)ncc2Cl)sc2c1CCCC2	TDP1 cell noCPT 0.73µM, TDP1 cell CPT 1µM (no result: VP16 counter, RORgamma inh)
COC(=O)Cn1c(C)c(/C=C/c2cc[n+](C)cc2)c2ccccc21	TDP1 cell noCPT 16.4µM, TDP1 cell CPT inconclusive (no result: TDP1 block)
CC(C)OCCCNC(=O)c1ccc2c(=O)n(Cc3ccc4c(c3)OCO4)c(=S)[nH]c2c1	none
Cc1ccc(CN2CCN(CC(=O)N3CCC(C(N)=O)CC3)C2=O)cc1	none (no result: TDP1 block, VP16 counter, RORgamma inh)
COC(=O)C1C(=O)c2c([nH]c(C(=O)OC3CCCCC3)c2C)CC1C (stereo not given)	TDP1 cell noCPT inconclusive, TDP1 cell CPT inconclusive
CCCc1sc(N)nc1-c1ccc(Cl)cc1	none
CCn1c(SCC(=O)Nc2ccc(C(C)=O)cc2)nc2c([nH]c3ccccc32)c1=O	TDP1 cell noCPT inconclusive, VP16 counter inconclusive, TDP1 cell CPT inconclusive, RORgamma inh inconclusive
CCCn1c(NCc2ccc3c(c2)OCO3)nc2ccccc21	TDP1 cell noCPT inconclusive, TDP1 cell CPT inconclusive (no result: VP16 counter)
COc1ccc(OC)c(NC(=O)C(=O)NNC(=O)C23CC4CC(CC(C4)C2)C3)c1	TDP1 cell noCPT inconclusive, VP16 counter inconclusive, TDP1 cell CPT inconclusive, RORgamma inh 2.5µM (no result: TDP1 block)
COc1ccc(CC(CC(=O)O)C(=O)Nc2ccccc2)cc1 (stereo not given)	none
O=C(Nc1ccc(N2CCCCC2)cc1)c1ccccn1	TDP1 cell noCPT 10µM, VP16 counter 2µM, TDP1 cell CPT 16µM, RORgamma inh 1.3µM
COc1ccc(C(CCN2CCN(c3ccccc3)CC2)c2c(OC)cc(OC)c3c(-c4ccccc4)cc(=O)oc23)cc1 (stereo not given)	TDP1 cell noCPT inconclusive, TDP1 cell CPT inconclusive
O=C(NC(=S)Nc1nc2ccccc2s1)c1ccco1	TDP1 cell noCPT inconclusive, VP16 counter 1.26µM, TDP1 cell CPT inconclusive, RORgamma inh 0.891µM
CCOc1ccc(OCC)c(NC(=O)C2CCCN(c3ncccn3)C2)c1 (stereo not given)	TDP1 cell CPT inconclusive
COc1cccc(CNc2cc(C)nc3nc(-c4ccc(C)cc4)nn23)c1	none (no result: TDP1 cell noCPT, VP16 counter, TDP1 cell CPT, RORgamma inh)
CCCCOc1ccc(CNC(=O)Cc2ccc(NC(=O)N3CCCCc4ccccc43)cc2)cc1	TDP1 cell noCPT 16µM, TDP1 cell CPT 15µM (no result: VP16 counter, RORgamma inh)
CCCCOc1ccc(OCCCC)c2c1NC1(N2)C(=O)N(C(C)=O)c2ccccc21	TDP1 cell noCPT inconclusive
COc1cc(/C(C)=N/NC(=S)NC(C)C)cc(OC)c1OC	TDP1 cell noCPT 1.2µM, VP16 counter 5µM, TDP1 cell CPT 1.3µM, RORgamma inh 3.2µM
O=C(CSc1nncc(=O)[nH]1)Nc1cccc([N+](=O)[O-])c1	TDP1 cell noCPT inconclusive, TDP1 cell CPT inconclusive
Cc1oc2c(C)c3oc(=O)c(CCC(=O)N[C@@H](CC(C)C)C(=O)O)c(C)c3cc2c1C	none (no result: TDP1 block)
Cc1c(C(=O)OC2CCCCCC2)[nH]c2c1C(=O)CC(c1ccc(Cl)cc1)C2 (stereo not given)	none (no result: VP16 counter, RORgamma inh)
COc1ccc(NC(=O)CSC2=Nc3ccccc3C3=NC(CCC(=O)NCCc4ccccc4)C(=O)N23)cc1 (stereo not given)	none (no result: VP16 counter, RORgamma inh)
COc1ccc(CCNC(=O)c2ccc3c(c2)N(Cc2ccc(F)cc2)CCS3)cc1OC	TDP1 cell noCPT 15µM, TDP1 cell CPT inconclusive
COCCNc1ncnc2c1ncn2[C@H]1CN(Cc2ccc3c(c2)OCO3)C[C@@H](CO)O1	none (no result: TDP1 block, VP16 counter, RORgamma inh)
O=C(OC1CCOC1=O)C1CCN(S(=O)(=O)c2ccc(Cl)c(C(F)(F)F)c2)CC1 (stereo not given)	none (no result: VP16 counter, RORgamma inh)
Cc1sc(NC(=O)c2ccccc2F)c(CN2CCCCC2C)c1C (stereo not given)	TDP1 cell noCPT 12µM, TDP1 cell CPT 18µM
C=CCC[C@@H](Cc1ccc(F)cc1)C(=O)OC[C@@H](Cc1c[nH]c2ccccc12)NC(=O)[C@H](CC=C)CC(=O)N[C@H](CO)Cc1ccccc1	TDP1 cell noCPT inconclusive, TDP1 cell CPT inconclusive (no result: VP16 counter, RORgamma inh)
COc1ccc(-c2noc(-c3cc(C(C)C)[nH]n3)n2)cc1	TDP1 cell noCPT 18µM, TDP1 cell CPT 21µM (no result: VP16 counter, RORgamma inh)
COc1ccc(C2=C/C(=C\c3ccc(OC(C)=O)cc3)C(=O)O2)cc1	RORgamma inh inconclusive
O=C(CCN1C(=O)COc2ccccc21)NCCN1CCN(c2cccc(Cl)c2)CC1	TDP1 cell noCPT inconclusive, TDP1 cell CPT inconclusive
Cc1cc(C)c(Cn2c(=O)n(CCCC(=O)NCc3ccco3)c(=O)c3ccccc32)c(C)c1	TDP1 cell noCPT 18µM, TDP1 cell CPT inconclusive (no result: TDP1 block, VP16 counter, RORgamma inh)
O=C(NC(=S)Nc1ccccc1Cl)c1ccco1	TDP1 cell noCPT inconclusive, VP16 counter inconclusive, RORgamma inh 13µM
Cc1cccc(NC(=O)CSc2nc3sc(C)cc3c(=O)n2C)c1	TDP1 cell noCPT 23.1µM, TDP1 cell CPT inconclusive (no result: TDP1 block, VP16 counter, RORgamma inh)
CCCCc1ccc(NC(=O)N[C@H](C(=O)O)C(C)C)cc1	TDP1 cell noCPT 7.3µM, TDP1 cell CPT 16µM
Cc1ccc(N2C(=O)C3CCCN3C2=S)cc1Cl (stereo not given)	none (no result: TDP1 block)
Cc1cc(C)cc(C(=O)NCC(=O)OCC(=O)NC2CCCc3ccccc32)c1 (stereo not given)	none (no result: VP16 counter, RORgamma inh)
